From PubChem BioAssay (Tox21)
Several values for one entry are separate records, joined by “and”; a condition that tells them apart may be missing. Identical values can stand only once. Records with an inconclusive call do not appear. A structure can be active in one record and inactive in another. Activity calls are given as the source filed them. Calls come from the whole dose curve; as a rule, active = well fitted curve in the direction sought with a large enough effect in the repeat runs; inconclusive = weak or mixed curves; inactive = no such curve, though single readings can be large; an effect the other way counts as inactive or inconclusive.

Columns and labels:
[1] = qHTS RealTime-Glo MT Cell Viability Assay in HEK293 cells - 40 hour (AID 1224874); conditions: RealTime-Glo luminescence; max response: stronger effect = lower value; note: nearly all actives have a fitted effect of over 50% in size; note: potency is the fitted concentration of half-maximal effect
How it was run: (§1)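 HEK293 + NanoLuc + prosubstrate, 600 cells/well; 5 h, 37 C/5% CO2; compound 23 nL in DMSO by pintool; 37 C; luminescence read at 0, 8, 16, 24, 32 and 40 h time points.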

[2] = A CellTox Green Cytotoxicity Assay to monitor cytotoxicity in HepG2 cells - 16 hour (AID 1224876); note: nearly all actives have a fitted effect of over 45% in size
How it was run: (§2)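 Measurements at 0, 8, 16, 24, 32 and 40 h of treatment captured CellTox Green fluorescence in HepG2 cells that had been co-plated with reagent and preincubated 5 h at 37 C/5% CO2.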

[3] = qHTS RealTime-Glo MT Cell Viability Assay in HepG2 cells - 32 hour (AID 1224877); note: nearly all actives have a fitted effect of over 55% in size
How it was run: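 Tox21 10K library screened in qHTS format on HepG2 cells carrying RealTime-Glo reagents. Compounds were added after a 5 h preincubation, and the luminescent signal from continuous culture was measured repeatedly during 40 h treatment.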

[4] = A CellTox Green Cytotoxicity Assay to monitor cytotoxicity in HepG2 cells - 24 hour (AID 1224878); note: nearly all actives have a fitted effect of over 45% in size
How it was run: as §2

[5] = A CellTox Green Cytotoxicity Assay to monitor cytotoxicity in HepG2 cells - 40 hour (AID 1224879); note: nearly all actives have a fitted effect of over 40% in size; note: potency is the fitted concentration of half-maximal effect
How it was run: as §2

[6] = A CellTox Green Cytotoxicity Assay to monitor cytotoxicity in HEK293 cells - 32 hour (AID 1224881); note: nearly all actives have a fitted effect of over 40% in size
How it was run: (§3)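 Tox21 screen in HEK293: membrane-impermeant cyanine dye fluoresces on binding dead-cell DNA; compound pinned 5 h post-seeding, plates held at 37 C, signal read repeatedly through 40 h.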

[7] = A CellTox Green Cytotoxicity Assay to monitor cytotoxicity in HepG2 cells - 0 hour (AID 1224882); note: nearly all actives have a fitted effect of over 35% in size
How it was run: as §2

[8] = A CellTox Green Cytotoxicity Assay to monitor cytotoxicity in HepG2 cells - 32 hour (AID 1224883); note: nearly all actives have a fitted effect of over 50% in size
How it was run: as §2

[9] = A CellTox Green Cytotoxicity Assay to monitor cytotoxicity in HEK293 cells - 24 hour (AID 1224875); note: series mostly up to about 77 µM; nearly all actives have a fitted effect of over 45% in size
How it was run: as §3

[10] = qHTS RealTime-Glo MT Cell Viability Assay in HEK293 cells - 0 hour (AID 1224880); note: top concentration of the series differs between compounds; nearly all actives have a fitted effect of over 45% in size
How it was run: as §1
% is set by controls: 0 for no effect and ±100 for the full control effect.

CON(C)C(=O)Nc1ccc(Cl)c(Cl)c1
inactive: max response [1] -28.4% | Potency [2] | outcome [3] | Potency [4] | Potency [5] | Potency [6] | Potency [7] | Potency [8]
active: Potency [1] 43.6 µM

CN(C)CCO
inactive: max response [1] -6.53% and -6.4% | Potency [9] | Potency [2] | outcome [3] | Potency [4] | Potency [5] | Potency [6] | Potency [7] | Potency [8]

BrCCBr
inactive: max response [1] 4.67% and 8.82% | Potency [9] | Potency [2] | outcome [3] | Potency [4] | Potency [5] | Potency [6] | Potency [7] | Potency [8]

COC(=O)c1ccccc1C(=O)OC
inactive: max response [1] -6.01% and 4.81% | Potency [9] | Potency [2] | outcome [3] | Potency [4] | Potency [5] | outcome [10] | Potency [6] | Potency [7] | Potency [8]

NCC(O)c1ccc(O)cc1 (centres undefined)
inactive: max response [1] -6.22% and 3.7% | Potency [9] | Potency [2] | outcome [3] | Potency [4] | Potency [5] | outcome [10] | Potency [6] | Potency [7] | Potency [8]

CCc1cccc(C)c1N(C(=O)CCl)C(C)COC (centres undefined)
inactive: max response [1] -0.256% and -7.36% | Potency [9] | Potency [2] | outcome [3] | Potency [4] | Potency [5] | Potency [6] | Potency [7] | Potency [8]

O=[N+]([O-])c1ccc([As](=O)(O)O)cc1
inactive: max response [1] 0.69% and 11.7% | Potency [9] | Potency [2] | outcome [3] | Potency [4] | Potency [5] | outcome [10] | Potency [6] | Potency [7] | Potency [8]

CC1C=[C-]C=C1.[C-]#[O+].[C-]#[O+].[C-]#[O+].[Mn]
inactive: max response [1] 5.97% and 3.98% | Potency [9] | Potency [2] | outcome [3] | Potency [4] | Potency [5] | outcome [10] | Potency [6] | Potency [7] | Potency [8]

Nc1ccccc1C(=O)O
inactive: max response [1] 10.4% and 8.34% | Potency [9] | Potency [2] | outcome [3] | Potency [4] | Potency [5] | outcome [10] | Potency [6] | Potency [7] | Potency [8]

CN(C)N=O
inactive: max response [1] 7.51% and -1.45% | Potency [9] | Potency [2] | outcome [3] | Potency [4] | Potency [5] | outcome [10] | Potency [6] | Potency [7] | Potency [8]

COC(=O)c1ccccc1N
inactive: max response [1] 1.4% and 10.1% | Potency [9] | Potency [2] | outcome [3] | Potency [4] | Potency [5] | Potency [6] | Potency [7] | Potency [8]

Clc1cccc(Cl)c1Cl
inactive: max response [1] 14.5% | Potency [9] | Potency [2] | outcome [3] | Potency [4] | Potency [5] | Potency [6] | Potency [7] | Potency [8]

c1ccc(-c2ccccc2)cc1
49.4 µM (active) and inactive: Potency [5]
inactive: max response [1] -0.911% and -11.7% | Potency [9] | Potency [2] | outcome [3] | Potency [4] | outcome [10] | Potency [6] | Potency [7] | Potency [8]

CNC(=O)Oc1ccccc1OC(C)C
inactive: max response [1] 0.581% and -1.94% | Potency [9] | Potency [2] | outcome [3] | Potency [4] | Potency [5] | outcome [10] | Potency [6] | Potency [7] | Potency [8]

CCCCOC(=O)c1ccccc1C(=O)OCCCC
inactive: max response [1] -5.69% and -1.79% | Potency [9] | Potency [2] | outcome [3] | Potency [4] | Potency [5] | Potency [6] | Potency [7] | Potency [8]

COC(=O)NS(=O)(=O)c1ccc(N)cc1
inactive: max response [1] 15.7% and 20.4% | Potency [9] | Potency [2] | outcome [3] | Potency [4] | Potency [5] | Potency [6] | Potency [7] | Potency [8]

CC(C#N)CCC#N (centres undefined)
inactive: max response [1] 6.71% and -8.28% | Potency [9] | Potency [2] | outcome [3] | Potency [4] | Potency [5] | outcome [10] | Potency [6] | Potency [7] | Potency [8]

C[C@]12CC[C@H]3[C@@H](CC[C@@]45O[C@@H]4C(O)=C(C#N)C[C@]35C)[C@@H]1CC[C@@H]2O
inactive: max response [1] 27.1% and 19.8% | Potency [9] | Potency [2] | outcome [3] | Potency [4] | Potency [5] | Potency [6] | Potency [7] | Potency [8]

CC(C)OC(=O)Nc1cccc(Cl)c1
inactive: max response [1] -5.94% and -18% | Potency [9] | Potency [2] | outcome [3] | Potency [4] | Potency [5] | Potency [6] | Potency [7] | Potency [8]

CC(C)N1C(=O)c2ccccc2NS1(=O)=O
inactive: max response [1] -5.03% and 3.56% | Potency [9] | Potency [2] | outcome [3] | Potency [4] | Potency [5] | Potency [6] | Potency [7] | Potency [8]

C1CC2OC2CC1C1CO1 (centres undefined)
inactive: max response [1] 9.84% | Potency [9] | Potency [2] | outcome [3] | Potency [4] | Potency [5] | outcome [10] | Potency [6] | Potency [7] | Potency [8]
